Test results: the supplement of paper PMC5641865, “A screen for kinase inhibitors identifies antimicrobial imidazopyridine aminofurazans as specific inhibitors of the Listeria monocytogenes PASTA kinase PrkA” (The Journal of Biological Chemistry, 2017)
Several values for one entry are separate records, joined by “and”; a condition that tells them apart may be missing. Equal values may be shown once. ± gives the standard deviation of the averaged measurements.

System: Listeria monocytogenes 10403S
Assay: growth inhibition relative to ceftriaxone-alone control; higher = stronger potentiation of ceftriaxone growth inhibition
Conditions: 10 µM; ceftriaxone 1 ug/ml; 12 h
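Further: End-point A600 read in BHI broth at 37 °C with 2% DMSO, inhibition computed as (1 − OD with compound plus ceftriaxone ÷ OD with ceftriaxone only) × 100.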

| SMILES | growth inhibition |
| --- | --- |
| c1cc(-c2cnn3nc(N4CCOCC4)ccc23)nc(NC2CC2)n1 | -1.92 ± 0.84% |
| O=C1Nc2ccc(I)cc2C1=Cc1cc(Br)c(O)c(Br)c1 | 36.9 ± 6% |
| CN1CCC(n2cnc(-c3ccc(F)cc3)c2-c2ccnc(NCCO)n2)CC1 | -2.88 ± 2.5% |
| Cc1cccc(Nc2ncc(-c3ccccc3)o2)c1 | -0.369 ± 0.46% |
| COc1cc2ncnc(Nc3ccc(C)c(O)c3)c2cc1OC | -12.9 ± 9.4% |
| COc1ccc2ncn(-c3cc(O[C@H](C)c4ccccc4Cl)c(C(N)=O)s3)c2c1 | 1.82 ± 0.29% |
| CN(C)CCOc1ccc(-c2cc(-c3ccc4c(c3)CCC4=NO)c(-c3ccncc3)o2)cc1 | 36.5 ± 39% |
| O=c1cc(N2CCOCC2)oc2c(-c3cccc4c3sc3ccccc34)cccc12 | 26.2 ± 7% |
| S=C(NCc1ccc2c(c1)OCO2)N1CCN(c2ncnc3c2oc2ccccc23)CC1 [Amuvatinib (MP-470)] | 11.7 ± 22% |
| CC(C)CC(=O)Nc1n[nH]c2c1CN(C(=O)C1CCN(C)CC1)C2(C)C | -44.3 ± 75% |
| CS(=O)(=O)CCNCc1cc(-c2cc3c(Nc4ccc(OCc5cccc(F)c5)c(Cl)c4)ncnc3s2)cs1 | -10.8 ± 13% |
| CCS(=O)(=O)c1ccc(OC)c(Nc2nccc(N(C)c3ccc4c(C)n[nH]c4c3)n2)c1 | 0.981 ± 2.5% |
| O=C(O)c1ccc(Nc2ncc3c(n2)-c2ccc(Cl)cc2C(c2c(F)cccc2F)=NC3)cc1 | 91.3 ± 3.5% |
| FC(F)(F)c1ccc(-c2nn3ncccc3c2-c2ccnc(Nc3ccc4c(c3)OCCO4)n2)cc1 | -7.04 ± 3.3% |
| CNC(=O)c1nn(C)c2c1C(C)(C)Cc1cnc(Nc3ccc(N4CCN(C)CC4)cc3)nc1-2 | 20.7 ± 8.5% |
| Nc1ncnc2occ(-c3ccc(NC(=O)Nc4cccc(C(F)(F)F)c4)cc3)c12 | -12.9 ± 3.5% |
| O=C(Nc1cc(C(F)(F)F)cc(C(F)(F)F)c1)c1cc(Cl)ccc1O | 97.6 ± 0.39% |
| Oc1ccc(-c2nc(-c3ccc(F)cc3)c(-c3ccncc3)[nH]2)cc1 | 23.7 ± 32% |
| COc1cc2ncnc(Nc3ccc(F)c(Cl)c3)c2cc1OCCCN1CCOCC1 [Gefitinib (Iressa)] | 31 ± 21% |

| SMILES | growth inhibition |
| --- | --- |
| CCNC(=O)O[C@H]1CN[C@H](C#Cc2cc3ncnc(Nc4ccc(OCc5cccc(F)c5)c(Cl)c4)c3s2)C1 | 27.1 ± 33% |
| Cc1ccc(NC(=O)c2cccc(N(C)C)c2)cc1NC(=O)c1ccc(O)cc1 | 29.5 ± 12% |
| CN1CCN(c2nc(C3=C(c4c[nH]c5ccccc45)C(=O)NC3=O)c3ccccc3n2)CC1 [Sotrastaurin (AEB071)] | 44.8 ± 28% |
| O=C(NOCC(O)CO)c1cc(Br)c(F)c(F)c1Nc1ccc(I)cc1F (stereo not drawn) | 100 ± 5.2% |
| COC(=O)Nc1ccc(-c2nc(N3CCOCC3)c3cnn(C4CCN(Cc5cccnc5)CC4)c3n2)cc1 | 33.8 ± 29% |
| O=C(NC[C@H](O)CO)c1ccncc1Nc1ccc(I)cc1F | 1.43 ± 12% |
| c1ccc(COc2ccc(Nc3ncnc4ccc(-c5ccco5)cc34)cc2)cc1 | -9.94 ± 12% |
| CNC(=O)c1ccccc1Sc1ccc2c(/C=C/c3ccccn3)n[nH]c2c1 [Axitinib] | -11.8 ± 14% |
| COc1ccc(-c2ccc3ncc4c(c3c2)n(-c2ccc(N3CCNCC3)c(C(F)(F)F)c2)c(=O)n4C)cn1 | 28.5 ± 9.7% |
| COc1ccc(-c2nn3ncccc3c2-c2ccnc(Nc3ccc(Cl)c(C(F)(F)F)c3)n2)cc1 | -8.69 ± 0.94% |
| C[C@@H]1CCN(C(=O)CC#N)C[C@@H]1N(C)c1ncnc2[nH]ccc12 | 11.4% and 15.6% |
| COc1cc2ncn(-c3cc(OCCc4ccccc4)c(C(N)=O)s3)c2cc1OC | -4.76 ± 1.4% |
| O=C(Nc1n[nH]c2nc(-c3ccc(O)cc3)c(Br)cc12)C1CC1 | -9.15 ± 4.2% |
| c1ccc(Cc2nc3ccc(Nc4ncnc5ccccc45)cc3[nH]2)cc1 | -14.5 ± 19% |
| Nc1ncc(-c2cccc(S(N)(=O)=O)c2)c2scc(-c3ccc(F)c(Cl)c3)c12 | -7.14 ± 12% |
| NC(=O)Nc1cc(-c2cccc(F)c2)sc1C(=O)N[C@H]1CCCNC1 | 16.7 ± 12% |
| NS(=O)(=O)c1ccc(Nc2cc(-c3cccc(O)c3)n[nH]2)cc1 | 10.9 ± 3.9% |
| COc1cc(Nc2ncc(F)c(Nc3ccc4c(n3)N(COP(=O)(O)O)C(=O)C(C)(C)O4)n2)cc(OC)c1OC [R788 (Fostamatinib)] | 12.5 ± 9.9% |
| CS(=O)(=O)CCNCc1ccc(-c2ccc3ncnc(Nc4ccc(OCc5ccccc5)c(Cl)c4)c3c2)o1 | -9.81 ± 12% |
